For eight compounds, Potency, outcome and activity change, positive = activation results are on record in PubChem BioAssay (Tox21).

Experiment [1] is described as follows: qHTS assay to identify small molecule antagonists of the estrogen related receptor (ERR) signaling pathway from Tox21 library - cell viability counter screen (AID 1224834). Note: nearly all actives have a fitted effect of over 30% in size. The essentials: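 Fluorescence from CellTiter-Fluor gives the viability read-out, taken 30 min after reagent addition. Before that, ERR cells seeded 6 h earlier were incubated with compounds for 17.5 h at 37 C.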
On the technique in general: Quantitative high-throughput screening tests each substance at several concentrations.

For experiment [2], the target named is Luciferin 4-monooxygenase (Photinus pyralis) (UniProt P08659). Description: qHTS assay to identify small molecule inhibitors of firefly luciferase (AID 1224835). Note: nearly all actives have a fitted effect of over 25% in size. The essentials: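 Inhibition of purified Photinus luciferase is measured by luminescence. Substrate levels (D-luciferin, ATP) sit at their KM values. Each compound is tested in a concentration series.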
Chain of Luciferin 4-monooxygenase (Photinus pyralis) (P08659 whole entry, looked up): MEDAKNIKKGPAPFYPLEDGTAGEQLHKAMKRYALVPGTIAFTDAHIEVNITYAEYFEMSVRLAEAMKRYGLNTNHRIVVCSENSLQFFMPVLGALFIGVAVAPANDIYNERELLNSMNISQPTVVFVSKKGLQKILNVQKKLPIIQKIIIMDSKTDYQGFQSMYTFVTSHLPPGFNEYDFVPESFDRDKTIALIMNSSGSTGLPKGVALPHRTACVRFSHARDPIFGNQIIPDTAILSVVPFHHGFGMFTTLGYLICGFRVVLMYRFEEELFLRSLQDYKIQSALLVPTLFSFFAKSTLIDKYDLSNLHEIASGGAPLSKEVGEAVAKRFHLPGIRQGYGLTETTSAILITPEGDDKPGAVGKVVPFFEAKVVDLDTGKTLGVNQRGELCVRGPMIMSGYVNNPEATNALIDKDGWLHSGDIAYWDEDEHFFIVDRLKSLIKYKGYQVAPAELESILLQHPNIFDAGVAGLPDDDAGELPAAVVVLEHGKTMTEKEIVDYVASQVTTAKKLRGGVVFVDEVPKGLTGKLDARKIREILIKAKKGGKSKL

The nature of experiment [3]: qHTS assay to identify small molecule agonists of the constitutive androstane receptor (CAR) signaling pathway - cell viability counter screen (AID 1224836). Note: nearly all actives have a fitted effect of over 45% in size. The method in brief: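 Viability read-out: CellTiter-Fluor fluorescence after 23 h compound exposure at 37 C/5% CO2 in double-stable HepG2-CYP2B6-hCAR cells, with PK11195 present at 0.75 uM final; compounds tested in 15-point titration.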

A short description of experiment [4]: qHTS assay to identify small molecule antagonists of the constitutive androstane receptor (CAR) signaling pathway - cell viability counter screen (AID 1224837). Note: nearly all actives have a fitted effect of over 45% in size. The essentials:
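HepG2-CYP2B6-hCAR cells, 2500/well, 4 hr pre-incubation; compound titration, 15 conc.; CITCO 50 nM final; 23 hr, 37 C/5% CO2; CellTiter-Fluor, fluorescence intensity.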

For experiment [5], the target named is Nuclear receptor subfamily 1 group I member 3 (Homo sapiens) (UniProt Q14994). Description: qHTS assay to identify small molecule antagonists of the constitutive androstane receptor (CAR) signaling pathway (AID 1224838).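 Note: HepG2 cells stably expressing hCAR with CYP2B6 luciferase reporter stimulated by CITCO; nearly all actives have a fitted effect of over 40% in size.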 The essentials: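 HepG2-CYP2B6-hCAR cells; 4 h pre-incubation; cpd (15 conc) + CITCO 50 nM final; 24 h, 37 C/5% CO2; ONE-Glo, luminescence.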
Chain of Nuclear receptor subfamily 1 group I member 3 (Homo sapiens) (Q14994 whole entry, looked up): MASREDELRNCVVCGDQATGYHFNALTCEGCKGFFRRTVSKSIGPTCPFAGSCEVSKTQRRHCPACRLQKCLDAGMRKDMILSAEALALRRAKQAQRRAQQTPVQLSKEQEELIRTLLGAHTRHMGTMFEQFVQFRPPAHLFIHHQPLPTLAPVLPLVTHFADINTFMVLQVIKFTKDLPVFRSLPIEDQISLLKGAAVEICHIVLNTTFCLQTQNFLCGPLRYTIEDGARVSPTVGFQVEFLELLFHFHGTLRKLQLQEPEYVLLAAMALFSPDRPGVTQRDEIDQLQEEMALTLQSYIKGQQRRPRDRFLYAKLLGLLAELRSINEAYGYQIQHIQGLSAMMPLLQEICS

For experiment [6] the target is unchanged. Kind of experiment: qHTS assay to identify small molecule agonists of the constitutive androstane receptor (CAR) signaling pathway (AID 1224839).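 For activation: HepG2 cells stably carrying human CAR and a CYP2B6 luciferase reporter.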 Note: nearly all actives have a fitted effect of over 15% in size. Note: potency is the fitted concentration of half-maximal effect. The essentials: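 Luminescence read-out (ONE-Glo, 30 min, room temperature) from double-stable HepG2-CYP2B6-hCAR cells exposed 24 h to 15-point compound series in presence of 0.75 uM PK11195 final.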
The nature of experiment [7]: qHTS assay to identify small molecule antagonists of the estrogen related receptor signaling pathway with the pleiotropic PPARgamma coactivator (PGC) from Tox21 10K library - cell viability counter screen (AID 1224840; active = well fitted cell-killing curve with a large enough effect in the repeat runs, not every such curve was filed as active; note: nearly all actives have a fitted effect of over 40% in size). The essentials: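 PGC/ERR cells, 2,000/well; 6 h pre-incubation 37 C/5% CO2; cpd in DMSO via pin tool; 17.5 h 37 C; CellTiter-Fluor, 30 min; fluorescence.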

In experiment [8] the target is Thyrotropin receptor (Homo sapiens) (UniProt P16473). Description: qHTS assay to identify small molecule agonists of the thyroid stimulating hormone receptor (TSHR) signaling pathway (AID 1224843; calls by dose curve; note: nearly all actives have a fitted effect of over 45% in size). The method in brief:
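Screening of the Tox21 10K collection used HEK293 cells engineered with TSHR at 800 cells per well. After a 30-min room-temperature compound exposure, HTRF cAMP reagents were added and fluorescence recorded 1 h later.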

A short description of experiment [9]: qHTS assay to identify small molecule agonists of the hypoxia (HIF-1) signaling pathway - cell viability counter screen (AID 1224844; calls by dose curve; note: nearly all actives have a fitted effect of over 50% in size; note: potency is the fitted concentration of half-maximal effect). The method in brief:
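ME-180 HRE-bla cells, 2,000/well, 0.5% dialyzed FBS; 5 hr settle, 17 hr compound at 37C/5% CO2; CCF4-AM reporter read first, then CellTiter-Glo luminescence after 30 min RT.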

The nature of experiment [10]: qHTS assay to identify small molecule agonists of H2AX (AID 1224845; active = well fitted activation curve with a large enough effect in the signal ratio in the repeat runs, not every such curve was filed as active; the % refers to the signal ratio). The essentials:
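Phospho-H2AX Ser139 measured by HTRF (ex 320 nm; em 665 and 620 nm) after 24 hr antibody incubation. Compounds, 15 concentrations, 0.76% DMSO, were applied to CHO-K1 cells for 3hr at 37C before lysis.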

Experiment [11] in a line: qHTS assay to identify small molecule agonists of the hypoxia (HIF-1) signaling pathway (AID 1224846; active = well fitted activation curve with a large enough effect in the signal ratio in the repeat runs, not every such curve was filed as active; the % refers to the signal ratio). The essentials:
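Cell line: CellSensor HRE-bla ME-180; 2,000 cells/well; 0.5% dialyzed FBS; 5 h preincubation; DMSO compound pin transfer; 17 h, 37C, 5% CO2; CCF4-AM added; bla FRET signal scored for activation.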

Experiment [12] can be described thus: qHTS assay to identify small molecule agonists of H2AX - cell viability counter screen (AID 1224847; calls by dose curve;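 note: wild-type CHO-K1 cells; top concentration of the series differs between compounds; nearly all actives have a fitted effect of over 30% in size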). The essentials:
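CHO-K1 wt, 1000 cells/well, o/n 37C; cpds 15 conc, 3 h 37C, 0.76% DMSO; CellTiter-Glo, 30 min RT, luminescence.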

Experiment [13] is described as follows: qHTS RealTime-Glo MT Cell Viability Assay in HepG2 cells - 24 hour (AID 1224867). Note: nearly all actives have a fitted effect of over 50% in size. The method in brief: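 Cell number in HepG2 cultures estimated from NanoLuc luminescence generated by metabolic reduction of a prosubstrate by living cells. The homogeneous, nonlytic format allowed repeated reads at 0, 8, 16, 24, 32 and 40 h of compound exposure.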
Experiment [14] can be described thus: qHTS RealTime-Glo MT Cell Viability Assay in HEK293 cells - 32 hour (AID 1224868). Note: top concentration of the series differs between compounds; nearly all actives have a fitted effect of over 50% in size. The essentials:
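Homogeneous bioluminescent viability format in HEK293 cells (600 cells/well). Following 5 h at 37 C/5% CO2, 23 nL compound was pintooled; the signal was measured repeatedly during 40 h incubation.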

Experiment [15] is described as follows: A CellTox Green Cytotoxicity Assay to monitor cytotoxicity in HEK293 cells - 0 hour (AID 1224869). Note: nearly all actives have a fitted effect of over 50% in size. The essentials:
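Nonlytic real-time cytotoxicity: HEK293 + CellTox Green reagent plated, 5 h preincubation, pintool compound addition (23 nL in DMSO), 37 C for 40 h, fluorescence measured at successive time points.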

Experiment [16] is described as follows: qHTS RealTime-Glo MT Cell Viability Assay in HepG2 cells - 40 hour (AID 1224870). Note: nearly all actives have a fitted effect of over 50% in size. The essentials: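 Real-time viability: cells seeded at 600 per well together with NanoLuc and cell-permeant prosubstrate, compounds added after 5 h incubation. Luminescence tracked at 0, 8, 16, 24, 32 and 40 h of exposure.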
Experiment [17] in a line: qHTS assay to identify small molecule antagonists of the estrogen related receptor signaling pathway with the pleiotropic PPARgamma coactivator (PGC) from Tox21 10K library (AID 1224841; call rule not given here). The essentials: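 PGC/ERR cell line, 2,000 cells/well; 6 h pre-incubation 37 C/5% CO2; compounds (DMSO) pinned in; 18 h, 37 C; One-Glo, 30 min RT; luminescence.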
A short description of experiment [18]: qHTS assay to identify small molecule agonists of the estrogen related receptor signaling pathway with the pleiotropic PPARgamma coactivator (PGC) from Tox21 10K library (AID 1224842). Note: nearly all actives have a fitted effect of over 15% in size. The method in brief:
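Luminescence from One-Glo (30 min, room temperature) measured after PGC/ERR cells had 18 h at 37 C with pinned compound (23 nL in DMSO). Cells had been seeded at 2,000 per well and pre-incubated 6 h.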

A short description of experiment [19]: qHTS assay to identify small molecule antagonists of the estrogen related receptor (ERR) signaling pathway from Tox21 library (AID 1224848). Note: nearly all actives have a fitted effect of over 50% in size. The method in brief: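 Antagonist-mode screen of the Tox21 10K library in an NTP-provided ERR reporter cell line; 18 h compound exposure at 37 C, luminescence measured with ONE-Glo.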
Experiment [20] in a line: qHTS assay to identify small molecule agonists of the estrogen related receptor (ERR) signaling pathway from Tox21 library (AID 1224849; calls by dose curve; note: nearly all actives have a fitted effect of over 15% in size). The settings on record: ERR reporter cell line, ONE-Glo luciferase, 18 h; at 92.4 µM (top of the series) unless noted. The method in brief:
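ERR cells, 6 h pre-incubation 37 C/5% CO2; cpd in DMSO pinned; 18 h 37 C; ONE-Glo added, 30 min RT; luminescence read. Agonist mode, qHTS.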

A number with no mark means an inactive call. Results filed as inconclusive are left out. Active and inactive are the calls of the source. Unless noted, calls come from the whole dose curve; as a rule, active = well fitted curve in the direction sought with a large enough effect in the repeat runs; inconclusive = weak or mixed curves; inactive = no such curve, though single readings can be large; an effect the other way counts as inactive or inconclusive.
% is set by controls: 0 for no effect and ±100 for the full control effect.

Chain of Thyrotropin receptor (Homo sapiens) (P16473 whole entry, looked up): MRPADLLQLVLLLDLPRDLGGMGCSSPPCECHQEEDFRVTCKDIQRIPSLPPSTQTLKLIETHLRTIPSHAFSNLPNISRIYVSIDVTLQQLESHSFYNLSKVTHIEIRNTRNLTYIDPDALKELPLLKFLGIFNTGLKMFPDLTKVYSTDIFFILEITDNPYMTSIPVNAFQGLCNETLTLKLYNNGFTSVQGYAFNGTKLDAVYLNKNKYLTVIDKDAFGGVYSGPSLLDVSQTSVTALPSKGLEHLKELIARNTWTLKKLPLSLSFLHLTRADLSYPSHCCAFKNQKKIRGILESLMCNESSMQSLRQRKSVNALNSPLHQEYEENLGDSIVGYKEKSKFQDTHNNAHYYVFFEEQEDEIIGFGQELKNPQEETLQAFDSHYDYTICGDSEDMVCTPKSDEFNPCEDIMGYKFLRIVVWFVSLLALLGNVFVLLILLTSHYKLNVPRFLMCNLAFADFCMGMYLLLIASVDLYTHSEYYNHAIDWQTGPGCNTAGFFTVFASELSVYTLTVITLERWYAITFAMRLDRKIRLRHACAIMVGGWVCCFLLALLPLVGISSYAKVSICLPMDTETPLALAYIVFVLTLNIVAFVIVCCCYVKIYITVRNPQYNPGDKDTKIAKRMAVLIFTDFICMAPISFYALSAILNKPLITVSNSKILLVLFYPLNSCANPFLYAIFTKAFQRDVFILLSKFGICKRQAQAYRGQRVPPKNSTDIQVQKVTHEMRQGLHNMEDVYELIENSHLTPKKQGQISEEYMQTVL

`Oc1c(Cl)cccc1Cl`: the Potency result in experiment [1], in experiment [2], in experiment [3], in [4], in experiment [5] and in experiment [6] was “inactive” throughout. Further, the Potency entry in experiment [7], in experiment [8], in [9], in [10], in [12] and in experiment [13] was “inactive” in each case. In addition, the Potency result in [14], in experiment [15] and in experiment [16] was “inactive” in each case. In addition, the compound was classed as inactive in experiment [11].
On to `O=[N+]([O-])c1cccc2cccnc12`, for which the Potency result in experiment [1], in experiment [2], in [3], in [4], in experiment [5] and in experiment [7] was “inactive” in each case. The Potency result in experiment [8], in experiment [9], in experiment [10], in experiment [12], in experiment [13] and in experiment [14] was “inactive” in each case. For the same compound, the Potency entry in [16] is “inactive”. Besides, in [11], the compound was called inactive.
On to `CC(=O)CC(c1ccc(Cl)cc1)c1c(O)c2ccccc2oc1=O` (centres undefined), for which the Potency entry in [1], in experiment [2], in [3], in experiment [4], in experiment [5] and in experiment [6] was “inactive” each time. For the same compound, the Potency result in experiment [7], in experiment [8], in experiment [9], in experiment [13], in experiment [15] and in [16] was “inactive” in each case. In addition, the compound was called inactive in experiment [11].
Turning to `C(CCOCC1CO1)COCC1CO1` (centres undefined), the Potency entry in experiment [1], in experiment [2], in experiment [3], in experiment [4], in [5] and in experiment [6] was “inactive” in each case. Besides, the Potency result in experiment [7], in experiment [8], in [10], in [12], in [13] and in [15] was “inactive” throughout. In experiment [16], the Potency result was “inactive”.
With `CC(CCc1ccccc1)NC(C)C(O)c1ccc(O)cc1` (centres undefined), the Potency entry in experiment [1], in [2], in [3], in experiment [4], in experiment [5] and in experiment [6] was “inactive” each time. In addition, the Potency result in experiment [7], in [8], in experiment [9], in experiment [10], in experiment [12] and in [13] was “inactive” in each case. Besides, the Potency entry in [15] and in [16] was “inactive” throughout. For the same compound, the compound was called inactive in experiment [11].
Turning to `CCOP(=S)(OCC)SCSc1ccc(Cl)cc1`, the Potency result in [1], in [2], in experiment [3], in experiment [4], in experiment [5] and in experiment [7] was “inactive” throughout. Besides, the Potency entry in experiment [9], in experiment [13], in experiment [14], in experiment [15] and in experiment [16] was “inactive” throughout. In addition, the Potency in experiment [6] is 27.3 µM (active). Besides, the outcome in experiment [11] was inactive.
As for `O=[N+]([O-])c1ccc(CBr)cc1`, the Potency entry in experiment [1], in experiment [2], in experiment [3], in [4], in [5] and in experiment [7] was “inactive” throughout. Moreover, the Potency result in experiment [8], in experiment [10], in [12], in [13], in [15] and in [16] was “inactive” throughout. Besides, in experiment [9], the Potency is 24.2 µM (active).
Regarding `CN1CCC(O)(c2ccc(F)cc2)C(C(=O)c2ccc(F)cc2)C1` (centres undefined), the Potency entry in experiment [1], in experiment [2], in [3], in experiment [4], in [6] and in [7] was “inactive” each time. Further, the Potency entry in experiment [17], in [8], in experiment [9], in [10], in experiment [12] and in [19] was “inactive” in each case. Further, the Potency entry in experiment [13] and in experiment [14] was “inactive” each time. In addition, the compound was called inactive in experiment [18] and in [11]. For the same compound, the activity change, positive = activation in experiment [20] was 0.426% [at 42.5 µM].
